# Results filed as inconclusive are left out. Values without a mark were called inactive. Calls of active or inactive are those of the source. The call rests on the fitted dose curve; in most records, active means well fitted cell-killing curve with a large enough effect in the repeat runs; inconclusive means weak or mixed curves, or effect the other way; inactive means no such curve, though single readings can be large or run the other way.
# Test: qHTS assay to identify small molecule agonists of the vitamin D receptor (VDR) signaling pathway - cell viability counter screen (AID 743224); further: nearly all actives have a fitted effect of over 50% in size
# Settings: VDR-bla HEK293T viability, CellTiter-Glo luminescence, 16 h; series mostly up to 62.6 µM; activity change, negative = cytotoxicity: at the top concentration
# In short: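 VDR-bla cells were preincubated 4 h at 37C/5% CO2, then exposed to compounds for 16 h. After the 2 h room-temperature bla FRET read, CellTiter-Glo was added to the same wells and luminescence read after 30 min.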
# On the % scale 0 is the no-effect control and ±100 the full control effect.
SMILES,Potency,"activity change, negative = cytotoxicity"
Cc1ccnc2c1NC(=O)c1cccnc1N2C1CC1,inactive,–
CC(C(O)c1ccc(O)cc1)N1CCC(Cc2ccccc2)CC1 (stereo not drawn),–,-28.9%
NCCCCCC(=O)O,–,-0.339%
NC12CC3CC(CC(C3)C1)C2,–,7.43%
CC(=O)OCCOCCOCCOC(C)=O,inactive,–
CC[C@@H](N)CO,–,-0.678% [at 81.1 µM]
CCC(CO)(CO)COCC(CC)(CO)CO,–,3.94%
COc1ccc(Cc2cnc(N)nc2N)cc1OC,–,6.97%
O=C(OCc1ccccc1)c1ccc(O)cc1,–,-5.22%
CCCC(=O)c1ccccc1,–,5.58%
COc1nc(C)nc(Cl)c1NC1=NCCN1,–,-17.7%
CCCCN(CCO)CCCC,–,4.74% [at 81.1 µM]
COc1ccc(COC(C)=O)cc1,–,15.2%
CC(=O)CC(C)=O,–,0.931% [at 81.1 µM]
CCN1CCCC1CNC(=O)c1cc(S(=O)(=O)CC)c(N)cc1OC (stereo not drawn),–,0.135%
C1COC(NC(C2CC2)C2CC2)=N1,–,16.5%
NC(N)=NC(=O)Cc1c(Cl)cccc1Cl,–,-16.5%
CCC(=O)/C=C/C1C(C)=CCCC1(C)C (stereo not drawn),inactive,–
C=C(C)C(=O)O,inactive,–
CC(C)(C)c1ccccc1,–,5.76%
[Cl][In]([Cl])[Cl],inactive,–
Cc1occc(=O)c1OC(=O)C(C)C,–,2.72%
NC(N)=Nc1nc(CSCC/C(N)=N/S(N)(=O)=O)cs1,inactive,–
CCCCCCCCCCCCCCCCCl,–,-3.46% [at 29.1 µM]
COC(c1ccccc1)(c1ccccc1)[C@H](Oc1nc(C)cc(C)n1)C(=O)O,–,13.1%
CCCCC/C=C/CC1CC(=O)OC1=O (stereo not drawn),–,-24.2%
O=C(O)c1cc(Cl)cc(Cl)c1,–,-0.563%
CCn1cc(C(=O)O)c(=O)c2cc(F)c(N3CCNC(C)C3)c(F)c21 (stereo not drawn),–,8.8%

# — PubChem BioAssay (Tox21)
